# Assay results reported in PubChem BioAssay AID1745848 (National Center for Advancing Translational Sciences (NCATS), 2022).
# The whole screen tested about 2,100 compounds, of which about 940 (45%) were called active. Not shown: some 48% with an inconclusive outcome. Calls come from the whole dose curve; as a rule, active = well fitted inhibition curve with a large enough effect; inconclusive = small, poorly fitted or top-dose-only effect; inactive = no such curve, though single readings can be large or run the other way. So high a share suggests a set chosen from earlier hits. The list shows a part of the results.
# Experiment: Confirmatory qHTS for Inhibitors of ATXN expression; note: nearly all actives have a fitted effect of over 65% in size;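 for activity change, negative = inhibition: 0% = DMSO vehicle wells and -100% = medium-only wells without cells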
# Details: ATXN2-luciferase reporter cells, luminescence, 24 h; series mostly up to 11.5 µM; activity change, negative = inhibition: at the top concentration
# How it was run: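 Cells carrying ATXN2-luciferase reporter exposed 24 h at 37 C to compound. Viability then read by CellTiter-Fluor (25 uM GF-AFC, 30 min), followed by SteadyGlo luminescence; medium-only wells set 100% inhibition.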
# Potency is the fitted concentration of half-maximal effect.
SMILES,Potency,"activity change, negative = inhibition"
COc1cc(-c2cnc3c(NC=O)cc(-c4cccc(C(F)(F)F)c4)cn23)cc(OC)c1OC,12.6 µM (active),
COc1cnc(-c2ccccn2)nc1Oc1ccc(Cl)c2ccccc12,3.16 µM (active),
Cc1ccc(OCC(=O)N2CCN(c3nnc(-c4ccc(C)cc4)c4ccccc34)CC2)cc1,3.16 µM (active),
O=C(N/N=C/c1ccc(O)cc1O)c1ccc(CN2C(=O)c3cccc4cccc2c34)cc1,2 µM (active),
Cc1csc(NC(=O)COCC(=O)O)c1-c1nc2ccccc2s1,15.8 µM (active),
Cc1cc(/C=N/n2cnnc2)c(C)n1-c1ccc(OCc2ccc(Cl)cc2Cl)cc1,7.94 µM (active),
CC(=O)N/N=C/c1cc(C(C)(C)C)cc(/C=N/NC(C)=O)c1O,2.82 µM (active),
CC(NC(=O)Nc1cccc([N+](=O)[O-])c1)c1ccc2c(c1)OCO2 (centres undefined),,-5.8% (inactive)
O=C(COc1nsnc1N1CCOCC1)N/N=C/c1ccccc1O,14.1 µM (active),
Oc1c(C(Nc2cccc(C(F)(F)F)c2)c2ccncc2)ccc2cccnc12 (centres undefined),3.55 µM (active),
Cc1ccsc1/C=C/C1=Cc2c(sc(NC(=O)CSc3n[nH]c(N)n3)c2C#N)C(C)(C)C1,,-14.6% [at 57.5 µM] (inactive)
CCc1cc2c(N3CCN(c4nnc(CC)s4)CC3)ncnc2s1,3.55 µM (active),
CCN(CC)CCn1c2ccccc2c2cnc(N)c(C#N)c21,1.58 µM (active),
CC(C)[C@@H]1CC[C@@H](C)C[C@H]1OC(=O)C[n+]1cc(-c2ccc(Cl)cc2)n2c1CCCCC2,15.8 µM (active),
Oc1c(CN2CCOCC2)cc(COCc2ccccc2)c2cccnc12,3.16 µM (active),
Cc1ccc(N=Nc2ccc(O)c3ncccc23)cc1,3.16 µM (active),
Cc1ccc(C)c(S(=O)(=O)N2CCN(c3ncnc4sccc34)CC2)c1,0.631 µM (active),
CCOC(=O)Cn1cc(C(=O)c2ccco2)c2ccccc21,,2.65% (inactive)
COc1ccc(C(=O)N/N=C/c2cc(Br)ccc2O)cc1OC,3.16 µM (active),
COc1cccc(CNc2nc3cc(-c4ccc(C(=O)N5CCN(C)CC5)cc4)sc3c(=O)n2C)c1,28.2 µM (active),

SMILES,Potency,"activity change, negative = inhibition"
O=C(NC(Nc1ncc(S(=O)(=O)c2ccc([N+](=O)[O-])cc2)s1)(C(F)(F)F)C(F)(F)F)c1ccc(Cl)cc1,3.55 µM (active),
CC(C)(C)c1nnc(N/N=C/c2ccccc2O)n(N)c1=O,0.891 µM (active),
Cn1c(CCc2nc3ccccc3[nH]2)nnc1SCC#N,,-2.57% [at 57.5 µM] (inactive)
COc1cccc(NC(=O)CSc2nc3ncc(Br)cc3[nH]2)c1,3.98 µM (active),
COc1ccc(-c2csc3ncnc(Sc4nnnn4C)c23)cc1,3.16 µM (active),
O=c1cc(-c2cccnc2)oc2c1ccc1ccccc12,3.55 µM (active),
COc1cc(C(=O)NC(=S)NNC(=O)c2cnccn2)cc(OC)c1OC,12.6 µM (active),
O=C(c1ccco1)N1CCN(c2ncnc3scc(-c4cccs4)c23)CC1,,-20.8% (inactive)
COc1cccc(CNc2nc(NCc3ccccc3)nc3ccsc23)c1,15.8 µM (active),
CCn1c2ccccc2c2cc(/C=C(/C#N)C(N)=S)ccc21,0.447 µM (active),
O=C(CNS(=O)(=O)c1ccc([N+](=O)[O-])cc1)N/N=C/c1ccc(O)cc1O,3.16 µM (active),
O=[N+]([O-])c1ccc(O)c(/C=N/Nc2ncnc3c2cnn3-c2ccccc2)c1,1.26 µM (active),
CC(C)[C@H](CO)Nc1nc(NCc2ccc(S(N)(=O)=O)cc2)c2ncn(C(C)C)c2n1,2 µM (active),
O=C(N/N=C/c1ccccc1O)C1CC(=O)N(c2ccc(F)cc2)C1 (centres undefined),3.55 µM (active),
O=C(Nc1c(Cl)cccc1Cl)Oc1cccc2cccnc12,10 µM (active),
CS(=O)(=O)Nc1ccccc1C(=O)Nc1cc(Cl)cc(Cl)c1,2.51 µM (active),
COC(/C(=N/O)c1ccc(Cl)cc1)c1ccccc1 (centres undefined),,-30% [at 57.5 µM] (inactive)
COc1ccccc1-c1cc(NC=O)c2ncc(-c3ccc(F)cc3)n2c1,22.4 µM (active),
CC(C)C(=O)NC(c1ccccc1)c1cc([N+](=O)[O-])c2cccnc2c1O (centres undefined),10 µM (active),
COc1ccccc1OCCN1CSC(=S)N(C)C1,17.8 µM (active),

SMILES,Potency,"activity change, negative = inhibition"
COc1cccc(CN(C)C(=O)c2ccc(OCC(=O)Nc3cccc(C(F)(F)F)c3)c(OC)c2)c1,15.8 µM (active),
O=C(CNc1ccccc1)N/N=C/c1c(O)ccc2ccccc12,0.562 µM (active),
CC(C)(C)c1ccc(Oc2ccc(N)cc2)cc1,2.24 µM (active),
CC(C)n1c(NCc2cc(Cl)ccc2O)nc2ccccc21,,-14.6% (inactive)
Cc1cc(SCC(=O)N/N=C/c2ccc(O)cc2O)nc2ccccc12,11.2 µM (active),
S=C(Nc1ccccc1)Nc1ccc(OCc2ccc(Cl)cc2Cl)cc1,2.51 µM (active),
O=C(NCc1ccccc1)C1=C[C@@H](c2csc3ccccc23)C[C@@H](OCCCCO)O1,3.55 µM (active),
CCn1cc(C(=O)NCc2cccc(F)c2)c(=O)c2cc(F)c(N3CCN(C(=O)c4ccco4)CC3)cc21,15.8 µM (active),
NC(Cc1ccccc1)c1csc(Nc2ccc(C(F)(F)F)cn2)n1 (centres undefined),31.6 µM (active),
CCN(CC)c1ccc(/C=N/NC(=O)CNC(=O)C2COc3ccccc3O2)c(O)c1 (centres undefined),0.251 µM (active),
C(=N\NC(=Nc1ccccc1)c1ccccn1)/c1ccccn1,,0.998% [at 57.5 µM] (inactive)
CCc1ccc(-c2nc(CS(=O)CC(=O)NCc3ccco3)c(C)o2)cc1 (centres undefined),0.398 µM (active),
Cc1ccn2c(Nc3ccccc3)c(-c3ccccn3)nc2c1,0.708 µM (active),
O=C(Nc1nc(-c2ccc(F)c(F)c2)cs1)Nc1ccc(F)cc1F,1.41 µM (active),
CC[n+]1c(/C=C/c2c[nH]c3ccccc23)ccc2cc(C)ccc21,7.94 µM (active),
CCNc1ccc(Br)cc(C(=O)/C=C/c2ccccc2Cl)c1=O,,0.525% (inactive)
CCCCn1c2ccc(F)cc2c2nnc(NN)nc21,28.2 µM (active),
CN1CCC(NC(=O)c2cc(-c3cccc(Br)c3)nc3ccccc23)CC1,25.1 µM (active),
Oc1ccc(C[C@@H]2CNCCN2CCc2cc(C(F)(F)F)cc(C(F)(F)F)c2)cc1,3.16 µM (active),
